Source: PubChem
MCF10A rerep: inducers of DNA re-replication in MCF 10A breast cells. 2.9% of 350,000 active. MCF 10A DNA re-replication, Hoechst nuclear intensity, 48 h. Potency, µM (highest dose often 46.1 µM), without a hit: top-dose activity, positive = re-replication, actives largely listed as activators; note: potency is the fitted concentration of half-maximal effect; % of control where 0% means no effect; nearly all actives have a fitted effect of over 50% in size
DT40 TDP1 no CPT: qHTS for Inhibitors of human tyrosyl-DNA phosphodiesterase 1 (TDP1): qHTS in cells in absence of CPT; DT40 Tdp1-/- hTDP1 cells, no CPT, ATP luminescence, 48 h; 15% of 420,000 active; Potency, µM (top dose mostly 46.2 µM), for the others: at the highest dose activity change, negative = growth inhibition, hits mostly inhibitors; note: potency is the fitted concentration of half-maximal effect; % is set by controls: 0 for no effect and ±100 for the full control effect; nearly all actives have a fitted effect of over 55% in size
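Stably hTDP1-transfected Tdp1-null chicken DT40 cells were treated with library compounds minus camptothecin and grown for at least 48 hr at 37 °C, after which cellular ATP was quantified by luminescence.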
DT40 TDP1 CPT: growth inhibition of DT40 Tdp1-/-;hTDP1 cells with camptothecin (screen for TDP1 inhibitors); Potency, µM (titrated, usually from 46.2 µM), inactives show top-dose activity change, negative = growth inhibition, usual class: inhibitors; 12% of 420,000 active; chicken DT40 Tdp1-/-;hTDP1 cells + 20 nM CPT, ATP luminescence, 48 h; AID 686979; note: potency is the fitted concentration of half-maximal effect; % is set by controls: 0 for no effect and ±100 for the full control effect; nearly all actives have a fitted effect of over 55% in size
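Chicken DT40 Tdp1-/- cells stably complemented with human TDP1 were seeded at 400 cells/well in medium containing 20 nM camptothecin, exposed to pin-transferred compounds, and grown at 37 °C for at least 48 hr. Viability was read as ATP luminescence.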
IL1B secr inh: inhibitors of inflammasome signaling (IL-1 beta secretion) | 4.7% of 360,000 active | THP-1 LPS/ATP IL-1B secretion, AlphaLISA, 16 h; hits give low values | activity change, % at 57.5 µM; in the data active = activity change below about -50%; inconclusive = mostly about -30% to -49%; note: % is set by controls: 0 for no effect and ±100 for the full control effect
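Secreted IL-1B measured by AlphaLISA bead assay after 16 h compound exposure of THP-1 cells; compounds (final up to 57.5 uM) added 1 h before LPS (250 ng/mL) and ATP (1.25 mM) stimulation; lower signal means less secretion.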
BCR signal inh: blocks chronic active B-cell receptor signaling. ABC-DLBCL IkBa-CBG/CBR reporter, luminescence ratio, 4 h. Potency, µM (top dose mostly 46.1 µM), for the others: top-dose activity change, negative = inhibition, usual class: inhibitors. 0.05% of 340,000 active. AID 493014; active = well fitted inhibition curve with a large enough effect in the signal ratio, with a control signal flat, not every such curve was filed as active; inconclusive = small, poorly fitted or top-dose-only effect, or effect the other way, or a change in a side signal; the % refers to the signal ratio;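 note: potency is the fitted concentration of half-maximal effect; plate controls were basal doxycycline-induced cells for no effect and cells given 10 µM MG132 for full effect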
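TMD8 human ABC-DLBCL cells with doxycycline-inducible IκBα–green luciferase fusion and unfused red luciferase, in 0.5% FBS medium; compounds up to 46 uM, 4 h at 37C. Green/red luminescence ratio, filter-overlap corrected, fitted to concentration-response curves.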
SW480 rerep: inducers of DNA re-replication in SW480 colon cancer cells; SW480 DNA re-replication, Hoechst DNA content imaging, 48 h; Potency, µM (top dose mostly 46.1 µM), inactives show top-dose re-replication activation, actives largely listed as activators; 1.8% of 340,000 active; note: potency is the fitted concentration of half-maximal effect; % of control where 0% means no effect; nearly all actives have a fitted effect of over 55% in size
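Treated cells incubate 48 hr (37 C, 5% CO2), are stained 40 min with Hoechst, and nuclear fluorescence is enumerated; a rise in nuclei with high DNA signal marks re-replication.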
An asterisk follows results filed as active; ? = inconclusive; nt = no result shown; [ ] = dose if it differs, or a comment. Sampled rows, rich in hits. Any-hit rate of the full collection: about 19%. Unless noted, calls come from the whole dose curve; as a rule, active = well fitted curve in the direction sought with a large enough effect; inconclusive = small, poorly fitted or top-dose-only effect, or another doubt; inactive = no such curve, though single readings can be large; an effect the other way counts as inactive or inconclusive.

SMILES	MCF10A rerep	DT40 TDP1 no CPT	DT40 TDP1 CPT	IL1B secr inh	BCR signal inh	SW480 rerep
COc1cccc(CN2CC(C(=O)NCc3cccc(N4CCCC4)c3)CCC2=O)c1 (configuration not stated)	-1%	?	?	-21	2%	-24%
COc1cc(-c2nc(S(=O)(=O)c3ccc(C)cc3)c(N3CCOCC3)o2)cc(OC)c1OC	25%	9.2µM*	12µM*	5	-3%	3%
CCc1c(C#N)c(SCc2c(C)noc2C)nc2c1C(=O)CC(C)(C)C2	9.2µM*	?	26µM*	9	4%	-5%
CC(C(=O)NCCc1ccc(Cl)cc1)n1c(=O)c2cccn2c2cccnc21 (configuration not stated)	7%	18µM*	?	-3	-11%	?
CC(=O)Nc1ccc(NC(=O)CCC(=O)c2ccc(C)cc2)cc1	nt	7%	-11%	nt	4%	nt
CCC1=Nc2cc(C(=O)NC3CCCC3)ccc2Sc2ccc(Br)cc21	nt	0.73µM*	0.73µM*	nt	nt	nt
CC1CCC(C(C)C)C(OC(=O)CSc2nnc(N)s2)C1 (configuration not stated)	?	-29%	?	14	2%	13%
CN1C(=S)N(c2cccnc2)C(=O)/C1=C\c1ccc(C(C)(C)C)cc1	?	15µM*	16µM*	-7	?	?
C[C@H](O)Cc1cc2ccccc2c(=O)o1	2.9µM*	4%	-4%	4	-1%	1%
CCOC(=O)COn1c(=O)c(-c2ccc(C)cc2)[n+]([O-])c2ccccc21	-7%	-5%	-2%	7	2%	-29%
CN(CC(=O)NC(=O)NCc1ccccc1)Cc1ccc(Cl)c(Cl)c1	?	29µM*	21µM*	6	0%	3%
O=C(CN1CCCCCC1)Nc1ccc(Cl)cn1	-4%	-16%	-13%	41	?	-3%
COCc1c(C(=O)N2CCN(C3CCCC3)CC2)cnn1-c1ncc2c(n1)-c1ccccc1CCC2	nt	-28%	8%[9.04 µM]	nt	nt	nt
CCOc1ccc(Cc2c(Cl)nc(SC)nc2N(C)C)cc1	9.2µM*	16µM*	18µM*	0	1%	?
CCN(CC)S(=O)(=O)c1ccc2c(c1)N(CC(=O)NCCCN1CCN(c3ccc(OC)cc3)CC1)C(=O)CO2	nt	?	-23%	nt	?	nt
COc1ccc(-n2c(O)c(/C=N/NS(=O)(=O)c3cc(C)ccc3C)c3ccccc3c2=O)cc1OC	?	16µM*	21µM*	5	?	0%
COc1cc(C#N)ccc1OCC(=O)Nc1ccc(C)c(S(=O)(=O)N2CCOCC2)c1	-2%	?	?	-24	-17%	-13%
Cc1ccc(C(=O)NC(=C(Cl)Cl)S(=O)(=O)c2ccc(C)cc2)cc1	13µM*	?	?	-104*	?	?
COc1cc(C#N)ccc1OCC(=O)Nc1cccc(S(=O)(=O)N(C)c2ccccc2)c1	nt	18µM*	12µM*	-1	nt	nt
O=[N+]([O-])c1cccc(N/N=C/c2cc([N+](=O)[O-])ccc2O)c1	?	?	2%	-9	?	-8%
OCC1(Cc2cccc(C(F)(F)F)c2)CCN(Cc2cc3ccccc3o2)CC1	23µM*	16µM*	?	-136*	-7%	?
Cc1ccc(NC(=O)CCCN2C(=O)C(c3ccccc3)Oc3cccnc32)c(C)c1 (configuration not stated)	nt	-26%	?	-6	nt	nt
COc1ccccc1N(CC(=O)Nc1ccccc1F)S(C)(=O)=O	nt	-9%	-11%	nt	nt	nt
COc1ccccc1C(=O)N/C(=C\c1ccc2c(c1)OCO2)C(=O)NCCc1nc2ccccc2[nH]1	15%	?	?	5	?	3%
O=C(NCCC1CCCCN1S(=O)(=O)c1ccc(F)cc1)C(=O)Nc1ccccc1 (configuration not stated)	12%	18µM*	?	-8	?	4%
SMILES	MCF10A rerep	DT40 TDP1 no CPT	DT40 TDP1 CPT	IL1B secr inh	BCR signal inh	SW480 rerep
CCCCC(c1nnnn1CC1CCCO1)N1CCN(Cc2ccccc2)CC1 (configuration not stated)	17%	-12%	-14%	-24	6%	2%
CCNC(=S)N(CCc1c(C)[nH]c2ccc(Cl)cc12)Cc1ccco1	?	?	?	-59*	?	18µM*
CCOC(=O)N1CCN(Cc2nc3cc([N+](=O)[O-])ccc3n2C(C)C)CC1	nt	?	21µM*	nt	nt	nt
O=C(O)c1ccc(NC2=C(Cl)C(=O)c3ccccc3C2=O)cc1	?	13µM*	15µM*	10	?	?
COC(=O)c1ccccc1NC(=O)N1c2ccccc2Sc2ccccc21	8.2µM*	?	18µM*	-17	2%	8%
CCOc1ccccc1-c1cc(C(=O)N/N=C/c2ccc3c(c2)OCO3)c2ccccc2n1	15%	9.2µM*	12µM*	8	-16%	5%
CC1CCN(S(=O)(=O)c2ccc(NC(=O)CN3CCCC(C)C3)cc2)CC1 (configuration not stated)	29%	?	?	-21	-1%	?
CC(=O)Nc1cccc(-c2ccnc3c2CC(C)(C(=O)NCCC(F)(F)F)O3)c1 (configuration not stated)	nt	4.1µM*	3.7µM*	80	nt	nt
O=C(C(=O)N1CCC(Cc2ccccc2)CC1)c1cccs1	nt	-27%	-21%	?	nt	nt
CCOC(=O)C1CCN(C(=O)/C=C/c2ccc3c(c2)OCO3)CC1	?	-25%	-9%	8	?	-3%
COc1cc(/C=N/NC(=O)c2cc(C)oc2C)ccc1O	7%	-16%	-10%	-10	?	?
